Tests used:
Experiment in all cases: DAPPL (digital affinity profiling via proximity ligation, sequencing); 10 mM Tris-HCl pH 7.5, 50 mM NaCl, 1 mM DTT, 4% glycerol, room temperature, 30 min; GST-TFs on glutathione beads, 16-mer random dsDNA library, 0.1% formaldehyde crosslink after washing; high values mean tight binding
HSF1 = HSF1 (Homo sapiens, UniProt Q00613 1-529); conditions: protein: recombinant; tags: N-terminal GST; chain copies: 3; dsDNA, one strand shown
Summary of the method: (§1)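 Human transcription factors carrying a GST fusion were produced in yeast, bound to glutathione beads, tagged with DNA barcodes and pooled together with a tag-only sample. Each pool was held with 200 nmole of a random double-stranded 16-mer DNA library in Tris/NaCl/DTT/glycerol buffer for 30 min at room temperature, then washed, crosslinked in 0.1% formaldehyde, proximity-ligated with BsaI/T4 ligase (1 h, 37 °C), PCR-amplified and sequenced on an Illumina NextSeq500. Binding signal is the read frequency of each hexamer for a given factor divided by its frequency in the tag-only sample.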

FLI1 = molecular target: T1, FLI1 (Homo sapiens, UniProt Q01543 1-452); conditions: protein: recombinant; tags: N-terminal GST; dsDNA, one strand shown
T1 sequence: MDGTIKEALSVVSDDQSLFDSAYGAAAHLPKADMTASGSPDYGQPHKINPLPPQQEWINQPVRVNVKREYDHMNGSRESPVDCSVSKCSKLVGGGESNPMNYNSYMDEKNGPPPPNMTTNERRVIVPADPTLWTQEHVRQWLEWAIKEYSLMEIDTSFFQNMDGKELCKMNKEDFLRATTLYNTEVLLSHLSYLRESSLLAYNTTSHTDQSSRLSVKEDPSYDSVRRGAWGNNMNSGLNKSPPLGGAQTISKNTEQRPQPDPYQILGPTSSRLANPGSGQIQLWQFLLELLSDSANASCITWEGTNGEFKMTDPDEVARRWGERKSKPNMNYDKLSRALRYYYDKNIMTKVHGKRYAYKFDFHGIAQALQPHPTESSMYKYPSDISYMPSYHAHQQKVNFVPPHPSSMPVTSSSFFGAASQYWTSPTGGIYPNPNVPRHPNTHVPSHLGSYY
Summary of the method: as §1

ELK4 = molecular target: T2, ELK4 (Homo sapiens, UniProt P28324-2 1-405); conditions: protein: recombinant; tags: N-terminal GST; dsDNA, one strand shown
T2 sequence: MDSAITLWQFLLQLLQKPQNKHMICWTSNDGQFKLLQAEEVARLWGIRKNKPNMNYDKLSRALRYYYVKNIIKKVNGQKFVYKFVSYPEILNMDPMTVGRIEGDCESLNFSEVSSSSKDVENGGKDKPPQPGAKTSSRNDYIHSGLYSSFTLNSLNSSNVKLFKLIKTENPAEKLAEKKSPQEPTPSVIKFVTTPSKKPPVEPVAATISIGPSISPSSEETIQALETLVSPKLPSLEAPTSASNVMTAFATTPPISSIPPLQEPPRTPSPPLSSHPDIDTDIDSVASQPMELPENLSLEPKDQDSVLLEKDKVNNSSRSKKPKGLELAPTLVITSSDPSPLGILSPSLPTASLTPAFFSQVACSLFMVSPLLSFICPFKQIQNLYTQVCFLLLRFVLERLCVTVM
Summary of the method: as §1

ETV2 = molecular target: T3, ETV2 (Homo sapiens, UniProt O00321 1-342); conditions: protein: recombinant; tags: N-terminal GST; dsDNA, one strand shown
T3 sequence: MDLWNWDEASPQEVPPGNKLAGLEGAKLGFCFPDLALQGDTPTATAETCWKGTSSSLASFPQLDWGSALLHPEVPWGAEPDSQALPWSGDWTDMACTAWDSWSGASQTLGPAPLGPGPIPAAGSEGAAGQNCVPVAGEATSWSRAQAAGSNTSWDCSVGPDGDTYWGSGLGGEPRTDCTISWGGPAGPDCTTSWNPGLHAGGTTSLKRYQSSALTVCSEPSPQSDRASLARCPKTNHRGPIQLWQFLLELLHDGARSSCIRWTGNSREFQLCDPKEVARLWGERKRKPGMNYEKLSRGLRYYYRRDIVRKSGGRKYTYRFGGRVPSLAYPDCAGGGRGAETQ
Summary of the method: as §1

ELF3 = molecular target: T4, ELF3 (Homo sapiens, UniProt P78545 1-371); conditions: protein: recombinant; tags: N-terminal GST; dsDNA, one strand shown
T4 sequence: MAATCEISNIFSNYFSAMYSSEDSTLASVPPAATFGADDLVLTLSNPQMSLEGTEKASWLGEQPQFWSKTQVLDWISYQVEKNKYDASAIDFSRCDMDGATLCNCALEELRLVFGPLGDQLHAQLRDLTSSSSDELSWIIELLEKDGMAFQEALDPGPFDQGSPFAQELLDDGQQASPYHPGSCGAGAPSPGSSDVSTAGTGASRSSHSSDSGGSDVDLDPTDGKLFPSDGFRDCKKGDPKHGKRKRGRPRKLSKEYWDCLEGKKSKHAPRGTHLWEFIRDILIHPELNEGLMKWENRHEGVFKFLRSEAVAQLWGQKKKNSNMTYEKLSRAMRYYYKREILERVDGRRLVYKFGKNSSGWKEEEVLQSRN
Summary of the method: as §1

ETV1 = ETV1 (Homo sapiens, UniProt P50549 1-477); conditions: protein: recombinant; tags: N-terminal GST; dsDNA, one strand shown
Sequence of ETV1 (P50549 whole entry): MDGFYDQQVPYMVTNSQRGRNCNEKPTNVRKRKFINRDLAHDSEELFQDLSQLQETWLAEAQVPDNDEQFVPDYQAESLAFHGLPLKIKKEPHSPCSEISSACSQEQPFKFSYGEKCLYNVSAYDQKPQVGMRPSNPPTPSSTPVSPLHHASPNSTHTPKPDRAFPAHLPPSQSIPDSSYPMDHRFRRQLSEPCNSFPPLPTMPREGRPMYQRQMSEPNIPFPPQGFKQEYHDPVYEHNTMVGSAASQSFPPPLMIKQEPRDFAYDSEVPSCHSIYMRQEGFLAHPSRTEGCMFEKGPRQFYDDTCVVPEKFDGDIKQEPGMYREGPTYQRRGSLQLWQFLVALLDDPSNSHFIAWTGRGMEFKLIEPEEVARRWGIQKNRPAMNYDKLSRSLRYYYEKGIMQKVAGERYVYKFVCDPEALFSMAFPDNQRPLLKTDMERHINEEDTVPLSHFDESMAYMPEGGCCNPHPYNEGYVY
Summary of the method: as §1

ERF = molecular target: T5, ERF (Homo sapiens, UniProt P50548 1-548); conditions: protein: recombinant; tags: N-terminal GST; dsDNA, one strand shown
T5 sequence: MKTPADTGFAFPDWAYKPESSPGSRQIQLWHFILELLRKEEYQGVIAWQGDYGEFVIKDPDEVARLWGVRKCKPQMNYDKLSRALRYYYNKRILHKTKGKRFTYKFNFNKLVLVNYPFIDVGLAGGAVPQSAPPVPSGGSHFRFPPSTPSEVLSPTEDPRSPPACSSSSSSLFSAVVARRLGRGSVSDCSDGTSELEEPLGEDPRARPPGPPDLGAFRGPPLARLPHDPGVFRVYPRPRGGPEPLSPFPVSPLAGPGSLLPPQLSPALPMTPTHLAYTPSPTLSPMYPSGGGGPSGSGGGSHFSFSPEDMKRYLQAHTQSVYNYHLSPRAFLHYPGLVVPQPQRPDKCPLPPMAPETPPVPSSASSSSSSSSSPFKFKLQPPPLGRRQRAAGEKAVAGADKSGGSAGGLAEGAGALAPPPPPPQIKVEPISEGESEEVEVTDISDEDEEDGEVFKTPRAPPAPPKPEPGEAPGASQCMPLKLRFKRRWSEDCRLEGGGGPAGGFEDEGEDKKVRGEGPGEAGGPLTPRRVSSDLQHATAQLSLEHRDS
Summary of the method: as §1

ETV3L = molecular target: T6, ETV3L (Homo sapiens, UniProt Q6ZN32 1-361); conditions: protein: recombinant; tags: N-terminal GST; dsDNA, one strand shown
T6 sequence: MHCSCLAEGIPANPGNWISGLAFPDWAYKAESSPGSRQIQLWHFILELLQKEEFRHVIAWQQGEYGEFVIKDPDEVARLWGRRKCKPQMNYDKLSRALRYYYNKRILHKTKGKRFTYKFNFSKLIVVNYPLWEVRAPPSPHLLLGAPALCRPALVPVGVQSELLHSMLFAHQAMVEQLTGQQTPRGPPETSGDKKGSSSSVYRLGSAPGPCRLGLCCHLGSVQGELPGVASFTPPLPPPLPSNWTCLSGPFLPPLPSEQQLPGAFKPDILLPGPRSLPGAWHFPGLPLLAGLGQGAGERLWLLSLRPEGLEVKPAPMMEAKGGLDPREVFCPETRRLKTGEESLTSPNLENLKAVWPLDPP
Summary of the method: as §1

SPDEF = molecular target: T7, SPDEF (Homo sapiens, UniProt O95238 1-335); conditions: protein: recombinant; tags: N-terminal GST; dsDNA, one strand shown
T7 sequence: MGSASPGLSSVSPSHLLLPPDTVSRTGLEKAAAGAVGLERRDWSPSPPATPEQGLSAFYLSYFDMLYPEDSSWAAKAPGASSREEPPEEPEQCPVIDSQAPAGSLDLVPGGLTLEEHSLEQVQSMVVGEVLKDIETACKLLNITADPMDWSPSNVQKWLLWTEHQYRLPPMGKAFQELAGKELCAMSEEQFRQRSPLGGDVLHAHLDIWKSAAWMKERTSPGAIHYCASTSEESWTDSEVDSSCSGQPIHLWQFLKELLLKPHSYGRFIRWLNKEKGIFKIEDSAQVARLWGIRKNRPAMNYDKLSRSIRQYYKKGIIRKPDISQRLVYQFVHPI
Summary of the method: as §1

ETV7 = molecular target: T8, ETV7 (Homo sapiens, UniProt Q9Y603 1-341); conditions: protein: recombinant; tags: N-terminal GST; dsDNA, one strand shown
T8 sequence: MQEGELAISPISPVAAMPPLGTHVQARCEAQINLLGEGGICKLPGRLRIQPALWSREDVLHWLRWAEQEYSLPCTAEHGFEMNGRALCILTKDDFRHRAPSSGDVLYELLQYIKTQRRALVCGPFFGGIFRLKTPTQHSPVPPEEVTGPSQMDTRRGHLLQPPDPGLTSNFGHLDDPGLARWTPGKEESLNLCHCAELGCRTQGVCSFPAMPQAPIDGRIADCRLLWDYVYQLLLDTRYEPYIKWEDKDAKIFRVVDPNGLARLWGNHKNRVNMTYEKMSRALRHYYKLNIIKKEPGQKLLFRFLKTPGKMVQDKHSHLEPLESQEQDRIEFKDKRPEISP
Summary of the method: as §1

Sequence of HSF1 (Q00613 whole entry, the tested form may be a part): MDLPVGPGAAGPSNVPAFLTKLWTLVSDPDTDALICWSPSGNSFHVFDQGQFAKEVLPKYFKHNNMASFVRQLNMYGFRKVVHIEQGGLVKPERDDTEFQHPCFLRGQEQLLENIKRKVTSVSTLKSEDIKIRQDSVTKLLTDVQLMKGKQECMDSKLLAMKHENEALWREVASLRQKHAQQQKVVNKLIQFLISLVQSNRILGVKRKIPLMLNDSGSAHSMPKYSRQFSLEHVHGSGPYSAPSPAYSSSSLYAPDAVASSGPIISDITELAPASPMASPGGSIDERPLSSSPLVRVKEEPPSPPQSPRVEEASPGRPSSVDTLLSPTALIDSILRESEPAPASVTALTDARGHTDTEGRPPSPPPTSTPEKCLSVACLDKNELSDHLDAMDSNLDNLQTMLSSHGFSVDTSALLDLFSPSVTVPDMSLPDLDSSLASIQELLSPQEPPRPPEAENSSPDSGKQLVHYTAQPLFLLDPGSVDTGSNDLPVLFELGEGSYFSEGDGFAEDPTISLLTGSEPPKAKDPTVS

## TCGAGG
HSF1
  binding signal: 1.04 fold enrichment (6-mer frequency, TF over GST control)

## TCGTTG
FLI1
  binding signal: 1.01 fold enrichment (6-mer frequency, TF over GST control)
ELK4
  binding signal: 1.1 fold enrichment (6-mer frequency, TF over GST control)
ETV2
  binding signal: 1.19 fold enrichment (6-mer frequency, TF over GST control)
ELF3
  binding signal: 1.07 fold enrichment (6-mer frequency, TF over GST control)
ETV1
  binding signal: 1.02 fold enrichment (6-mer frequency, TF over GST control)
ERF
  binding signal: 1.03 fold enrichment (6-mer frequency, TF over GST control)
ETV3L
  binding signal: 1.1 fold enrichment (6-mer frequency, TF over GST control)
SPDEF
  binding signal: 1.01 fold enrichment (6-mer frequency, TF over GST control)

## CGTTGG
FLI1
  binding signal: 1.08 fold enrichment (6-mer frequency, TF over GST control)
ETV1
  binding signal: 1.01 fold enrichment (6-mer frequency, TF over GST control)
ERF
  binding signal: 1.07 fold enrichment (6-mer frequency, TF over GST control)
ETV7
  binding signal: 1.07 fold enrichment (6-mer frequency, TF over GST control)

From PMC7862700, “An all-to-all approach to the identification of sequence-specific readers for epigenetic DNA modifications on cytosine”
